Assay results reported in PMC11062922 (Nature Chemical Biology, 2023).
Read-outs that look alike come from different tables or passages of the source.

How the values were obtained:
CDK10 = system: CDK10; parameters: species or system human, MV4-11 + K-562 + COLO205 + SK-N-BE2 + OVCAR-8; conditions: read-out: apparent Kd; compound concentrations:100 nM and 1000 nM (sheet 'Samples'); n = 1
GSK3A = system: GSK3A; parameters: species or system human, MV4-11 + K-562 + COLO205 + SK-N-BE2 + OVCAR-8; conditions: read-out: apparent Kd; compound concentrations:100 nM and 1000 nM (sheet 'Samples'); n = 1
GSK3B = system: GSK3B; parameters: species or system human, MV4-11 + K-562 + COLO205 + SK-N-BE2 + OVCAR-8; conditions: read-out: apparent Kd; compound concentrations:100 nM and 1000 nM (sheet 'Samples'); n = 1
ILK = system: ILK; parameters: species or system human, MV4-11 + K-562 + COLO205 + SK-N-BE2 + OVCAR-8; conditions: read-out: apparent Kd; compound concentrations:100 nM and 1000 nM (sheet 'Samples'); n = 1
PKN1 = system: PKN1; parameters: species or system human, MV4-11 + K-562 + COLO205 + SK-N-BE2 + OVCAR-8; conditions: read-out: apparent Kd; compound concentrations:100 nM and 1000 nM (sheet 'Samples'); n = 1
PRKCB = system: PRKCB; parameters: species or system human, MV4-11 + K-562 + COLO205 + SK-N-BE2 + OVCAR-8; conditions: read-out: apparent Kd; compound concentrations: 100 nM and 1000 nM (sheet 'Samples'), CATDS: 0.15520106797875899; n = 1
PRKCI = system: PRKCI; parameters: species or system human, MV4-11 + K-562 + COLO205 + SK-N-BE2 + OVCAR-8; conditions: read-out: apparent Kd; compound concentrations:100 nM and 1000 nM (sheet 'Samples'); n = 1
RPS6KA6 = system: RPS6KA6; parameters: species or system human, MV4-11 + K-562 + COLO205 + SK-N-BE2 + OVCAR-8; conditions: read-out: apparent Kd; compound concentrations:100 nM and 1000 nM (sheet 'Samples'); n = 1
RPS6KB1 = system: RPS6KB1; parameters: species or system human, MV4-11 + K-562 + COLO205 + SK-N-BE2 + OVCAR-8; conditions: read-out: apparent Kd; compound concentrations:100 nM and 1000 nM (sheet 'Samples'); n = 1
CDC42 = system: CDC42; parameters: species or system human, MV4-11 + K-562 + COLO205 + SK-N-BE2 + OVCAR-8; conditions: read-out: apparent Kd, n = 1
PIK3CB = system: PIK3CB; parameters: species or system human, MV4-11 + K-562 + COLO205 + SK-N-BE2 + OVCAR-8; conditions: read-out: apparent Kd; compound concentrations:100 nM and 1000 nM (sheet 'Samples'); n = 1
RAB5C = system: RAB5C; parameters: species or system human, MV4-11 + K-562 + COLO205 + SK-N-BE2 + OVCAR-8; conditions: read-out: apparent Kd; compound concentrations:100 nM and 1000 nM (sheet 'Samples'); n = 1
CDK16 = system: CDK16; parameters: species or system human, MV4-11 + K-562 + COLO205 + SK-N-BE2 + OVCAR-8; conditions: read-out: apparent Kd; compound concentrations:100 nM and 1000 nM (sheet 'Samples'); n = 1
CDK17 = system: CDK17; parameters: species or system human, MV4-11 + K-562 + COLO205 + SK-N-BE2 + OVCAR-8; conditions: read-out: apparent Kd; compound concentrations:100 nM and 1000 nM (sheet 'Samples'); n = 1
CDK2 = system: CDK2; parameters: species or system human, MV4-11 + K-562 + COLO205 + SK-N-BE2 + OVCAR-8; conditions: read-out: apparent Kd; compound concentrations:100 nM and 1000 nM (sheet 'Samples'); n = 1
CSNK2A1;CSNK2A3 = system: CSNK2A1;CSNK2A3; parameters: species or system human, MV4-11 + K-562 + COLO205 + SK-N-BE2 + OVCAR-8; conditions: read-out: apparent Kd; compound concentrations:100 nM and 1000 nM (sheet 'Samples'); n = 1
CSNK2A2 = system: CSNK2A2; parameters: species or system human, MV4-11 + K-562 + COLO205 + SK-N-BE2 + OVCAR-8; conditions: read-out: apparent Kd; compound concentrations:100 nM and 1000 nM (sheet 'Samples'); n = 1
ERCC2 = system: ERCC2; parameters: species or system human, MV4-11 + K-562 + COLO205 + SK-N-BE2 + OVCAR-8; conditions: read-out: apparent Kd; compound concentrations:100 nM and 1000 nM (sheet 'Samples'); n = 1
MYLK3 = system: MYLK3; parameters: species or system human, MV4-11 + K-562 + COLO205 + SK-N-BE2 + OVCAR-8; conditions: read-out: apparent Kd; compound concentrations:100 nM and 1000 nM (sheet 'Samples'); n = 1
Q6ZSR9 = Q6ZSR9 (human, UniProt Q6ZSR9); parameters: species or system MV4-11 + K-562 + COLO205 + SK-N-BE2 + OVCAR-8; conditions: read-out: apparent Kd; compound concentrations:100 nM and 1000 nM (sheet 'Samples'); n = 1
Q6ZSR9, sequence (Q6ZSR9 whole entry, looked up): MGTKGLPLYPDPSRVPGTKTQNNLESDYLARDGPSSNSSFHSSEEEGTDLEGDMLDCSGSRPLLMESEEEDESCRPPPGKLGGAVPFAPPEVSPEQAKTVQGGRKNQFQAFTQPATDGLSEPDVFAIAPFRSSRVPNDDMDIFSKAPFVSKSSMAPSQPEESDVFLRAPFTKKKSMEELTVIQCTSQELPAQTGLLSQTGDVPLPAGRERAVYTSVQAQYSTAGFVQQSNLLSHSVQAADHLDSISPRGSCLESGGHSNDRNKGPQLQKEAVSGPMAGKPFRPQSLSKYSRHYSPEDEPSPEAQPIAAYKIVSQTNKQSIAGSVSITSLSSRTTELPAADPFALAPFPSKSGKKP

TTK = system: TTK; parameters: species or system human, MV4-11 + K-562 + COLO205 + SK-N-BE2 + OVCAR-8; conditions: read-out: apparent Kd; compound concentrations:100 nM and 1000 nM (sheet 'Samples'); n = 1
MDN1 = system: MDN1; parameters: species or system human, MV4-11 + K-562 + COLO205 + SK-N-BE2 + OVCAR-8; conditions: read-out: apparent Kd; compound concentrations: 100 nM and 1000 nM (sheet 'Samples'), CATDS: 0.33246338126543201; n = 1
RIOK2 = system: RIOK2; parameters: species or system human, MV4-11 + K-562 + COLO205 + SK-N-BE2 + OVCAR-8; conditions: read-out: apparent Kd; compound concentrations: 100 nM and 1000 nM (sheet 'Samples'), CATDS: 0.36068630579871103; n = 1
CSNK1A1 = system: CSNK1A1; parameters: species or system human, MV4-11 + K-562 + COLO205 + SK-N-BE2 + OVCAR-8; conditions: read-out: apparent Kd; compound concentrations:100 nM and 1000 nM (sheet 'Samples'); n = 1
CSNK1D = system: CSNK1D; parameters: species or system human, MV4-11 + K-562 + COLO205 + SK-N-BE2 + OVCAR-8; conditions: read-out: apparent Kd; compound concentrations:100 nM and 1000 nM (sheet 'Samples'); n = 1
CSNK1E = system: CSNK1E; parameters: species or system human, MV4-11 + K-562 + COLO205 + SK-N-BE2 + OVCAR-8; conditions: read-out: apparent Kd; compound concentrations:100 nM and 1000 nM (sheet 'Samples'); n = 1
ERBB3 = system: ERBB3; parameters: species or system human, MV4-11 + K-562 + COLO205 + SK-N-BE2 + OVCAR-8; conditions: read-out: apparent Kd; compound concentrations:100 nM and 1000 nM (sheet 'Samples'); n = 1
MAPK14 = system: MAPK14; parameters: species or system human, MV4-11 + K-562 + COLO205 + SK-N-BE2 + OVCAR-8; conditions: read-out: apparent Kd; compound concentrations:100 nM and 1000 nM (sheet 'Samples'); n = 1
MAPKAPK2 = system: MAPKAPK2; parameters: species or system human, MV4-11 + K-562 + COLO205 + SK-N-BE2 + OVCAR-8; conditions: read-out: apparent Kd; compound concentrations:100 nM and 1000 nM (sheet 'Samples'); n = 1
RAB14 = system: RAB14; parameters: species or system human, MV4-11 + K-562 + COLO205 + SK-N-BE2 + OVCAR-8; conditions: read-out: apparent Kd; compound concentrations:100 nM and 1000 nM (sheet 'Samples'); n = 1
[1] = compound concentrations:100 nM and 1000 nM (sheet 'Samples')

CN1C[C@@H]2Cn3c(c(C4=C(c5cn(C)c6ccccc56)C(=O)NC4=O)c4ccccc43)C[C@H]2C1.Cl [RO0320557-001]
potency estimated from few doses (CDK10): 1200 nM | potency estimated from few doses (GSK3A): 53.4 nM | potency estimated from few doses (GSK3B): 41.5 nM | potency estimated from few doses (ILK): 2350 nM | potency estimated from few doses (PKN1): 2490 nM | potency estimated from few doses (PRKCB): 20.3 nM | potency estimated from few doses (PRKCI): 1930 nM | potency estimated from few doses (RPS6KA6): 386 nM | potency estimated from few doses (RPS6KB1): 104 nM

O=c1cc(N2CCOCC2)nc2n(Cc3cccc(C(F)(F)F)c3)ccn12 [GSK2297543A]
potency estimated from few doses (CDC42; [1]): 1400 nM | potency estimated from few doses (PIK3CB): 274 nM | potency estimated from few doses (RAB5C): 976 nM

CC(=O)Nc1cccc(C#Cc2cncnc2Nc2ccc(OCc3cccc(F)c3)c(Cl)c2)c1 [GW703087X]
potency estimated from few doses (CDK10): 1540 nM

NS(=O)(=O)c1ccc(N/N=C2\C(=O)Nc3ccc(C(=O)NCc4ccncc4)cc32)cc1 [GSK300657X]
potency estimated from few doses (CDK16): 486 nM | potency estimated from few doses (CDK17): 957 nM | potency estimated from few doses (CDK2): 567 nM | potency estimated from few doses (CSNK2A1;CSNK2A3): 1460 nM | potency estimated from few doses (CSNK2A2): 771 nM | potency estimated from few doses (ERCC2): 2250 nM | potency estimated from few doses (MYLK3): 1620 nM | potency estimated from few doses (Q6ZSR9): 2140 nM | potency estimated from few doses (TTK): 2100 nM

Cn1cc(C2=C(c3cccc4ccccc34)C(=O)NC2=O)c2ccccc21 [RO0317253-000]
potency estimated from few doses (CDC42; compound concentrations: 100 nM and 1000 nM (sheet 'Samples'), CATDS: 0.310592027425942): 2180 nM | potency estimated from few doses (MDN1): 1890 nM | potency estimated from few doses (RIOK2): 1620 nM

NC(=O)c1ccc(Oc2nccc(-c3c(-c4ccc(F)cc4)ncn3C3CCNCC3)n2)cc1 [SB-242718]
potency estimated from few doses (CDC42; [1]): 922 nM | potency estimated from few doses (CSNK1A1): 2320 nM | potency estimated from few doses (CSNK1D): 246 nM | potency estimated from few doses (CSNK1E): 642 nM | potency estimated from few doses (ERBB3): 1430 nM | potency estimated from few doses (MAPK14): 476 nM | potency estimated from few doses (MAPKAPK2): 18.3 nM | potency estimated from few doses (RAB14): 1380 nM
